Source: ChEMBL document CHEMBL1201862, “PubChem BioAssay data set” (2004)
Out of some 400,000 compounds screened, about 2,100 (0.53%) were called active. Not shown: some 14% with an inconclusive outcome. How the calls were made is not given here. The full list was thinned out, with actives kept by preference.

target: Ataxin-2 (Homo sapiens) (UniProt Q99700); test: qHTS for Inhibitors of ATXN expression.; type: functional
Sequence (Q99700 whole entry): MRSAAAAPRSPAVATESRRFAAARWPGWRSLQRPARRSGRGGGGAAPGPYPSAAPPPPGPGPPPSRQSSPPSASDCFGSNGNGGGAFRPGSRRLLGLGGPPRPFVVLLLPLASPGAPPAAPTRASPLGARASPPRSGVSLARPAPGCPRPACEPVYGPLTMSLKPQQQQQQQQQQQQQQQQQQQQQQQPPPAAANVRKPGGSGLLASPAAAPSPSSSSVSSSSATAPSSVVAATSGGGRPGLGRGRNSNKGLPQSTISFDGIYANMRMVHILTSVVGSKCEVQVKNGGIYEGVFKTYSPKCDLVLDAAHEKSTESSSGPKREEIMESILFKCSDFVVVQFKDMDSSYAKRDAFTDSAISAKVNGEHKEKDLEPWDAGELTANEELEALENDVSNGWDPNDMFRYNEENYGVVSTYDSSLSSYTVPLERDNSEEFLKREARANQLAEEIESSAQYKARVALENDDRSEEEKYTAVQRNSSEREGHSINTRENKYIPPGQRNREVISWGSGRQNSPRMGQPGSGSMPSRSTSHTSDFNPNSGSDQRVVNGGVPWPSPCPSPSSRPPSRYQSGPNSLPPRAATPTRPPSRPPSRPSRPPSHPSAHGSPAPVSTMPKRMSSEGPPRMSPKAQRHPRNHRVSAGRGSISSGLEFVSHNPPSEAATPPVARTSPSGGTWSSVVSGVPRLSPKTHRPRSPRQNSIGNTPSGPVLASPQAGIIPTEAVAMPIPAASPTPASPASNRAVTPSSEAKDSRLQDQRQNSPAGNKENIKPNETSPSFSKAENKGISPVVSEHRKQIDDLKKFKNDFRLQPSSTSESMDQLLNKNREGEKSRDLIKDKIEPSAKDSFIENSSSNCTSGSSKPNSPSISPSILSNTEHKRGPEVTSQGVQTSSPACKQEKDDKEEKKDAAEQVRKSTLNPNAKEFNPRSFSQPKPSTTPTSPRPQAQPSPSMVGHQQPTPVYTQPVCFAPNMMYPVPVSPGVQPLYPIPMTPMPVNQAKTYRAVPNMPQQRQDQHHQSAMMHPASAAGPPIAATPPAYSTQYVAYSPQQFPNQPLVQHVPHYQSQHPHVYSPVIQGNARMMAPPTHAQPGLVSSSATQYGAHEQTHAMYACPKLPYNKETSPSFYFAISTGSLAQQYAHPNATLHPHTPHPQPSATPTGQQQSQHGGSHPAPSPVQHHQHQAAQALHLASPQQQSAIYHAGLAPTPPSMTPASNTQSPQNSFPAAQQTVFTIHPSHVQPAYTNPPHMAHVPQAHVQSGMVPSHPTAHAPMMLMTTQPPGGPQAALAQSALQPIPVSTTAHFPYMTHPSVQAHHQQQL

Row | Structure (SMILES) | Potency
1 | COc1ccc(C2CC(c3ccccc3)=NN2c2ccc(C(N)=O)cc2)cc1 (configuration not stated) | inactive
2 | Cc1nc(C)c(C(=O)OCC(=O)Nc2ccccc2)s1 | inactive
3 | O=C(O)c1ccc(-c2ccc(/C=C3\NC(=O)N(Cc4ccc(Cl)cc4)C3=O)o2)cc1Cl | inactive
4 | O=C(/C=C/c1cn(CC(O)CN2CCCCCC2)c2ccccc12)c1ccc(Br)cc1 (configuration not stated) | inactive
5 | CCSc1ccc(-c2nn(-c3ccccc3)cc2/C=C(/C#N)C(=O)NCCCOC)cc1 | inactive
6 | COCCn1c(=N)c(C(=O)NCC2CCCO2)cc2c(=O)n3ccccc3nc21 (configuration not stated) | inactive
7 | COc1cccc(NC(=O)/C(C#N)=C/c2ccc(-c3ccc(C)cc3)o2)c1 | inactive
8 | CCCCCCCN(C(=O)CCl)c1cccc(C)c1 | 14.1 µM (active)
9 | CC(C)(C)c1ccc(/N=C2\SCC(=O)N2Cc2cccs2)cc1 | inactive
10 | COC(=O)C1=CN(Cc2ccc(OC)c(OC)c2)C=C(C(=O)OC)C1c1cccs1 | inactive
11 | O=C1OCCN1C(=O)[C@H]1[C@H](c2ccc(F)cc2)C(c2cccc(Cl)c2)=NN1c1ccccc1 | inactive
12 | CCCc1nnc(SCC(=O)Nc2cccc(Cl)c2Cl)o1 | inactive
13 | C=CCC1=C/C(=C\c2c(N)n3nc(CC(=O)N4CCCC4)sc3nc2=O)C=C(OC)C1=O | inactive
14 | CCOC(=O)c1cc2c(=O)n3ccccc3nc2n(CCCOC)/c1=N\C(=O)c1ccncc1 | inactive
15 | Cc1ccc(S(=O)(=O)N2CCCC(CCC(=O)NCc3ccccc3F)C2)s1 (configuration not stated) | inactive
16 | CC(C)(C)c1ccc(/C=C2\Oc3c(ccc(O)c3CN3CCN(CCO)CC3)C2=O)cc1 | inactive
17 | O=C(OCc1nc(O)c2c(-c3ccccc3)csc2n1)c1cc(Cl)ccc1[N+](=O)[O-] | inactive
18 | CC(C)C[C@@H](COCc1ccc(Cl)cc1)N1CCN(C(=O)c2ccc(C(F)(F)F)cc2)CCC1=O | 31.6 µM (active)
19 | COc1ccc(NCC(=O)n2c(C)c(C)c3ccccc32)cc1 | inactive
20 | Cc1cccc(Cn2c(CN3CCC(C(=O)NCc4cccnc4)CC3)cc3ccccc32)c1 | 22.4 µM (active)
21 | NC(c1csc(NC(=O)Nc2cccc(C(F)(F)F)c2)n1)C1CCCCC1 (configuration not stated) | 28.2 µM (active)
22 | Cc1cc(/C=C2\C(=N)N3N=C(c4ccco4)SC3=NC2=O)c(C)n1Cc1ccccc1 | inactive
23 | CN(Cc1ccc(Cl)cc1)C(=O)CCl | 35.5 µM (active)
24 | COc1cc2c3nnc(-c4ccccc4)c-3cn(Cc3ccccc3F)c2cc1OC | inactive
25 | O=C(CSc1nnc(O)n1CCc1ccccc1)NC1CCCC1 | inactive

Row | Structure (SMILES) | Potency
26 | COc1cccc(-c2ccc3c(N)c(C(=O)NC4CC4)sc3n2)c1 | inactive
27 | COc1ccccc1OCCCC(=O)NCc1ccco1 | inactive
28 | CCOCCC(=O)Nc1nnc(CCc2ccccc2)s1 | inactive
29 | Cc1cc(C(=O)CN2C(=O)c3cccc(N)c3C2=O)c(C)n1Cc1cccs1 | inactive
30 | Cc1cccn2c(=O)c3cc(C(=O)NC(C)c4ccccc4)c(=N)n(CCOCCO)c3nc12 (configuration not stated) | inactive
31 | O=C(c1cc2cc(Cl)ccc2[nH]1)N1CCc2ccccc2C1 | inactive
32 | O=c1c(O)c(-c2ccc(O)c(O)c2)oc2cc(O)ccc12 | inactive
33 | O=C(/C=C\Nc1ccccc1Br)c1ccc2c(c1)OCO2 | inactive
34 | NC(=O)C[n+]1cccc(C(=O)Nc2ccccc2)c1 | inactive
35 | COc1ccccc1N1C(=O)C2C(C(=O)c3ccccc3)=NN(c3ccc(Br)cc3)C2C1=O (configuration not stated) | inactive
36 | Cc1ccsc1C(=O)Nc1ccc(O)c(-c2nc3ccccc3s2)c1 | inactive
37 | COc1ccc(/C=c2\s/c(=C(/C#N)C(=O)NCc3ccco3)n(-c3ccccc3)c2=O)cc1 | inactive
38 | Brc1cccc(CSc2nnc(-c3ccncc3)o2)c1 | inactive
39 | CCc1nc2c(OCCC3CCCCC3)cccn2c1N(C)C(=O)C(C)C | 35.5 µM (active)
40 | Cc1ccc(C(=O)O)cc1-c1ccc(/C=C2\SC(=O)N(CC(=O)Nc3ccc4c(c3)OCO4)C2=O)o1 | inactive
41 | Cc1cc(/C=C2\NC(=S)NC2=O)c(C)n1-c1cccnc1 | inactive
42 | COCCCNC(=O)C[S+]([O-])Cc1nc(-c2ccccc2C)oc1C (configuration not stated) | inactive
43 | Cc1ccc(-n2[nH]c(C)c(/C=N/Nc3ccc([N+](=O)[O-])cc3[N+](=O)[O-])c2=O)cc1 | 14.1 µM (active)
44 | CCOc1ccc(Nc2nc3c(C)cccc3cc2C#N)cc1 | inactive
45 | CSC(SC)=C(C#N)C(=O)c1ccccc1 | 39.8 µM (active)
46 | CC(C)=CCC/C(C)=C/CNC(=O)C[C@H]1C[C@H](C(=O)N2CCOCC2)[C@@]2(C)c3[nH]c4cc(-c5ccco5)ccc4c3CCN2C1=O | 39.8 µM (active)
47 | Brc1ccc(N/N=C(/N=Nc2nn[nH]n2)c2ccccc2)cc1 | 35.5 µM (active)
48 | Nc1cc2sc(-c3ccc(C(=O)O)cc3)nc2cc1Cl | inactive
49 | Nc1c(C(=O)c2ccccc2)sc(Nc2ccc(Cl)c(Cl)c2)c1C(=O)Nc1ccccc1 | 28.2 µM (active)
50 | Oc1ccccc1/C=N/n1c(S)nnc1-c1ccccc1 | inactive

Row | Structure (SMILES) | Potency
51 | COc1ccc(CC(N)c2csc(NC(=O)Nc3ccccc3C(C)(C)C)n2)cc1 (configuration not stated) | 39.8 µM (active)
52 | O=[N+]([O-])c1ccc(Nc2ccccc2)c2nonc12 | 25.1 µM (active)
53 | CC(C)(C)c1nc2ccccc2c2nnc(SCC(=O)Nc3nc4ccccc4s3)n12 | 35.5 µM (active)
54 | Cc1cc(NC(=O)CCC(=O)N(C(C(=O)NC(C)(C)C)c2ccccc2Cl)C(C)(C)C)no1 (configuration not stated) | inactive
55 | CC1CCCCN1S(=O)(=O)c1ccc(C(=O)N(CCCN(C)C)c2nc3ccc(Br)cc3s2)cc1 (configuration not stated) | 39.8 µM (active)
56 | Cc1ccc(S(=O)(=O)c2cc3cc(Br)ccc3oc2=O)cc1 | inactive
57 | Cc1ccc(O)c(NN=C2C(=O)CC(C)(C)CC2=O)c1 | 20 µM (active)
58 | CCC(C(=O)NCc1cccc(C)c1)n1nc(C)c2c(C)n(-c3ccccc3)nc2c1=O (configuration not stated) | inactive
59 | CN1C(=O)c2cccc3c(N)ccc(c23)C1=O | inactive
60 | Cc1ccc(S(=O)(=O)c2c(N)n(-c3ccccc3)c3nc4ccccc4nc23)cc1 | inactive
61 | COc1cc(-c2cnc3c(NC(C)=O)cc(-c4ccc(N5CCN(C)CC5)cc4)cn23)cc(OC)c1OC | 39.8 µM (active)
62 | COc1ccc(C2=NN(C(=O)c3ccccc3)C(c3ccc(OC)c(OC)c3)C2)c(O)c1 (configuration not stated) | inactive
63 | CCc1cc(=O)oc2c(C)c3c(cc12)CN(CCc1ccccc1)CO3 | inactive
64 | COc1ccc(-c2cn3nc4c(nc3n2)CCCC4)cc1 | inactive
65 | Cn1cnc([N+](=O)[O-])c1S(=O)(=O)Oc1ccc(Cl)cc1 | 31.6 µM (active)
66 | Cc1ccc(NC(=O)Cn2c(O)c(N=NC(=O)c3cc4ccccc4cc3O)c3ccccc32)cc1 | 8.91 µM (active)
67 | COc1ccc(S(=O)(=O)N2CCCC(C(=O)NCCCn3ccnc3)C2)cc1OC (configuration not stated) | inactive
68 | CCOc1ccc(N2C(=O)c3[nH]nc(-c4cccs4)c3C2c2cccc(F)c2)cc1 (configuration not stated) | 39.8 µM (active)
69 | COCCNS(=O)(=O)c1ccc2c3c(cccc13)C(=O)N2C | inactive
70 | COCC(C)NC(=O)c1cnn2c(C(F)F)cc(-c3ccccc3)nc12 (configuration not stated) | inactive
71 | N#Cc1c(N)n(CCc2ccc(F)cc2)c2nc3ccccc3nc12 | inactive
72 | O=C(CN1C(=O)NC2(CCCC2)C1=O)Oc1ccc2ccc(=O)oc2c1 | inactive
73 | CC(C)=CC(=O)Nc1cccc(S(=O)(=O)NC2=NCCCCC2)c1 | inactive
74 | CCN(CC(=O)NCc1ccc(F)cc1)C(=O)/C=C/c1cccs1 | inactive
75 | COc1ccc2[nH]c(SCC(=O)NC(C)c3ccccc3)nc2c1 (configuration not stated) | inactive

Row | Structure (SMILES) | Potency
76 | CCOC(=O)c1c(N)n(-c2ccc(CC)cc2)c2nc3ccccc3nc12 | inactive
77 | O=S(=O)(CC(CN1CCCCC1)N1CCCCC1)c1ccccc1 (configuration not stated) | 31.6 µM (active)
78 | COc1cc(OC)cc(C(=O)NNC(=S)NC(=O)c2cccnc2)c1 | inactive
79 | CCn1c(=O)cc(OCC(=O)N2CCN(c3ccc(C)cc3)C(C)C2)c2ccccc21 (configuration not stated) | 28.2 µM (active)
80 | COc1ccc(CNc2oc(/C=C/c3cccc(OC)c3)nc2C#N)cc1 | inactive
81 | Cc1nc2nc(-c3ccc(F)cc3)cn2nc1C | inactive
82 | COc1ccc(NC(=O)c2cc(-c3ccco3)on2)c(OC)c1 | inactive
83 | Cc1nn(C)c(C)c1N1C(=O)c2cccc3c(Br)ccc(c23)C1=O | inactive
84 | CC(C)(C)NC(=O)C(c1cccnc1)N(C(=O)c1csnn1)c1ccccc1 (configuration not stated) | inactive
85 | COCCOC(=O)c1c(N)n(CCCN2CCOCC2)c2nc3ccccc3nc12 | inactive
86 | CCN(CC)c1cc(C)c2cc(NC(=O)c3cccc(OC)c3)ccc2n1 | 39.8 µM (active)
87 | O=C(NC1CCS(=O)(=O)C1)c1cc2c(=O)n3ccccc3nc2n1Cc1ccccc1 (configuration not stated) | inactive
88 | Cc1cccn2c(=O)c3cc(C#N)c(=O)n(-c4nnc(SCc5ccc(F)cc5)s4)c3nc12 | inactive
89 | O=[N+]([O-])c1cccc(S(=O)(=O)NC2CC3CCC2C3)c1 (configuration not stated) | inactive
90 | C[C@@H](NC(=O)c1[nH]cnc1C(=O)N[C@@H](Cc1ccccc1)C(=O)OC(C)(C)C)c1ccccc1 | 35.5 µM (active)
91 | CC(=O)N1CCCc2cc(S(=O)(=O)N3CCCC(C(=O)N4CCN(c5cccc(Cl)c5)CC4)C3)ccc21 (configuration not stated) | 39.8 µM (active)
92 | CC(CNC(=O)c1cc(COc2ccc3ncccc3c2)on1)c1ccccc1 (configuration not stated) | 44.7 µM (active)
93 | CCNc1nc(SCC(N)=O)nc2sc3c(c12)CCN(C)C3 | inactive
94 | CCOC(=O)c1sc2nc(-c3cccnc3)ccc2c1N | inactive
95 | CC(C)c1ccc(S(=O)(=O)N2CCN(C(=O)C3CCCC3)CC2)cc1 | inactive
96 | CCOC(=O)c1c(-c2ccc(C)cc2)csc1NC(=O)/C(C#N)=C/c1ccc(O)c(OC)c1 | inactive
97 | O=C(N/N=C/c1cccc2cccnc12)[C@H]1C[C@@H]1c1ccccc1 | inactive
